Measured values as given in PubChem BioAssay (EPA / NIEHS).
Where “and” joins values, the source holds several entries; their conditions need not be identical. Identical values can stand only once. Inconclusive results are not listed. Where a structure was tested more than once in an assay, its records may differ in their call. Calls of active or inactive are those of the source. The calls were made as follows, unless noted: active = hit-call score of the fitted dose curve at least 0.9, where 1 is the maximum; inactive = score below 0.9.

Legend:
[1] = molecular target: Glucocorticoid receptor (Homo sapiens) (UniProt P04150); test: ATG_GR_TRANS: Attagene TRANS-FACTORIAL HepG2 Assay for human Glucocorticoid Receptor (GR) (AID 2282978; active = hit-call score of the fitted dose curve at least 0.9, where 1 is the maximum;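 also: activators score as hits since higher reporter transcript over DMSO is fitted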); conditions: HepG2 Attagene TRANS GR reporter, mRNA transcription
In short: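 Transient MRTU transfection of HepG2 (GAL4-UAS reporters, exogenous NR-GAL4 chimeras), 24 h dosing. Readout: reporter transcript via RT-PCR + capillary electrophoresis fluorescence. Positive direction vs DMSO baseline.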

[2] = molecular target: Bile acid receptor (Homo sapiens) (UniProt Q96RI1); test: ATG_FXR_TRANS: Attagene TRANS-FACTORIAL HepG2 Assay for Farnesoid X Receptor (FXR) (AID 2282979; active = hit-call score of the fitted dose curve at least 0.9, where 1 is the maximum;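 also: hits raise reporter mRNA above DMSO so AC50 marks FXR activation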); conditions: HepG2 Attagene TRANS FXR-GAL4 reporter transcription
In short: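 After 24 h chemical treatment of transfected HepG2 cells, GAL4-UAS reporter transcripts driven by an exogenous FXR-GAL4 fusion were measured by RT-PCR and capillary electrophoresis. Increases over DMSO were fitted.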

[3] = molecular target: Oxysterols receptor LXR-alpha (Homo sapiens) (UniProt Q13133); test: ATG_LXRa_TRANS: Attagene TRANS-FACTORIAL HepG2 Assay for human Liver X Receptor alpha (LXRa) (AID 2282980; active = hit-call score of the fitted dose curve at least 0.9, where 1 is the maximum); conditions: HepG2 Attagene TRANS reporter, LXRa transactivation
In short: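 In this multiplexed TRANS system, compounds act on HepG2 cells carrying GAL4-UAS reporter units and a receptor-GAL4 fusion for 24 h. Induced reporter RNA is amplified, fluorescently labelled and sized by capillary electrophoresis, with DMSO as baseline.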

[4] = molecular target: Oxysterols receptor LXR-beta (Homo sapiens) (UniProt P55055); test: ATG_LXRb_TRANS: Attagene TRANS-FACTORIAL HepG2 Assay for human Liver X Receptor beta (LXRb) (AID 2282981; active = hit-call score of the fitted dose curve at least 0.9, where 1 is the maximum); conditions: HepG2 Attagene TRANS GAL4-LXRb reporter, mRNA
In short: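 Gain-of-signal mRNA reporter endpoint, DMSO as negative control. Transiently transfected HepG2 cells carrying the NR-Gal4 chimera and GAL4-UAS reporter units were treated 24 h; transcripts quantified by RT-PCR and capillary electrophoresis fluorescence.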

[5] = molecular target: Hepatocyte nuclear factor 4-alpha (Homo sapiens) (UniProt P41235); test: ATG_HNF4a_TRANS: Attagene TRANS-FACTORIAL HepG2 Assay for human Hepatocyte Nuclear Factor 4 alpha (HNF4a) (AID 2282982; active = hit-call score of the fitted dose curve at least 0.9, where 1 is the maximum); conditions: HepG2 HNF4a transactivation reporter, mRNA readout
In short: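 Gain-of-signal mRNA induction, relative to DMSO vehicle, was read after 24 h compound treatment of HepG2 cells bearing transfected GAL4-UAS reporters. Detection used RT-PCR, 6-FAM primer extension and capillary electrophoresis.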

[6] = ATG_M_06_TRANS: Attagene TRANS-FACTORIAL HepG2 Assay for M06 Transcription Factor (Internal Marker) (AID 2282983; active = hit-call score of the fitted dose curve at least 0.9, where 1 is the maximum); conditions: HepG2 Attagene TRANS M06 internal marker reporter
In short: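 Internal-marker background readout from a multiplexed TRANS reporter system in HepG2; 24 h dosing; mRNA induction quantified by RT-PCR plus capillary electrophoresis fluorescence; DMSO as negative control and baseline.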

[7] = ATG_M_32_TRANS: Attagene TRANS-FACTORIAL HepG2 Assay for M32 Transcription Factor (Internal Marker) (AID 2282984; active = hit-call score of the fitted dose curve at least 0.9, where 1 is the maximum;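 also: transcript level of a background control reporter unit measured by RT-PCR and capillary electrophoresis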); conditions: HepG2 Attagene TRANS M32 internal marker reporter
In short: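 Capillary electrophoresis of 6-FAM-labelled reporter fragments gives the signal; data fitted for gain over DMSO negative control. Source: HepG2 cells bearing transient multiple reporter transcription units, 24 h exposure.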

[8] = molecular target: Nuclear receptor subfamily 4 group A member 2 (Homo sapiens) (UniProt P43354); test: ATG_NURR1_TRANS: Attagene TRANS-FACTORIAL HepG2 Assay for human Nuclear Receptor Related Protein 1 (NURR1) (AID 2282985; active = hit-call score of the fitted dose curve at least 0.9, where 1 is the maximum); conditions: HepG2 Attagene TRANS reporter, mRNA readout
In short: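 HepG2 / transient MRTU transfection / 24 h compound exposure / RT-PCR + CE fluorescence of reporter mRNA / gain-of-signal vs DMSO.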

[9] = molecular target: Transcriptional activator Myb (Homo sapiens) (UniProt P10242); test: ATG_Myb_CIS: Attagene CIS-FACTORIAL HepG2 Assay for human Myeloblastosis (Myb) Proto-Oncogene Transcription Factor (AID 2282986); conditions: HepG2 Attagene CIS-FACTORIAL Myb reporter transcription; actives raise or lower the signal
In short: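 HepG2, transient MRTU transfection (cis-element promoters, endogenous TF activity), 24 h compound exposure. Readout: reporter mRNA via RT-PCR, 6-FAM labeling, HpaI digest, capillary electrophoresis. Gain/loss fit vs DMSO.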

[10] = molecular target: Nuclear respiratory factor 1 (Homo sapiens) (UniProt Q16656); test: ATG_NRF1_CIS: Attagene CIS-FACTORIAL HepG2 Assay for human Nuclear Respiratory Factor 1 (NRF1) Orphan Gene (AID 2282987); conditions: HepG2 NRF1 cis-element reporter, Attagene multiplex; actives raise or lower the signal
In short: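 Endogenous NRF1-driven reporter transcription measured in transiently transfected human HepG2 liver cells. Readout: reporter mRNA by RT-PCR and capillary electrophoresis with fluorescence detection, 24 h post-dosing. Gain or loss of signal fitted relative to DMSO baseline.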

[11] = ATG_NFI_CIS: Attagene CIS-FACTORIAL HepG2 Assay for human Nuclear Factor I (NFI) (AID 2282989); conditions: HepG2 cis-regulatory reporter, NFI response element transcription; actives raise or lower the signal
In short: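 Transfected HepG2 liver cells, exposed 24 h, supplied total RNA for oligo(dT) reverse transcription and reporter-specific PCR. Labelled, HpaI-cut fragments were sized by capillary electrophoresis; DMSO set the baseline for bidirectional fitting.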

[12] = molecular target: Myc proto-oncogene protein (Homo sapiens) (UniProt P01106); test: ATG_Myc_CIS: Attagene CIS-FACTORIAL HepG2 Assay for human Myelocytomatosis (Myc) Proto-Oncogene Transcription Factor (AID 2282990); conditions: HepG2, Attagene cis-reporter transcription factor activity; actives raise or lower the signal
In short: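 Transiently transfected HepG2 cells bearing cis-promoter reporter units for endogenous transcription factors; 24 h exposure. Reporter mRNA measured by RT-PCR, 6-FAM primer extension, HpaI cut and capillary electrophoresis; bidirectional fit relative to DMSO.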

[13] = ATG_NRF2_ARE_CIS: Attagene CIS-FACTORIAL HepG2 Assay for human Nuclear Factor Erythroid 2 Related Factor 2 (NFR2) response to Antioxidant Response Elements (ARE) (AID 2282992); conditions: HepG2 Attagene ARE/NRF2 reporter, transcription factor activity; actives raise or lower the signal
In short: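 HepG2 cells transiently transfected with multiplexed cis-element reporter constructs, 24 h after chemical dosing; reporter mRNA quantified by RT-PCR, fluorescent primer extension, HpaI digestion and capillary electrophoresis. Bidirectional fit relative to DMSO.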

[14] = ATG_Oct_MLP_CIS: Attagene CIS-FACTORIAL HepG2 Assay for human Octamer-Binding Transcription Factor (Oct) (AID 2282993); conditions: HepG2 Attagene cis-factorial Oct reporter, mRNA; actives raise or lower the signal
In short: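 Using HepG2 cells bearing transfected cis-reporter constructs, mRNA induction was read after 24 h by fluorescent RT-PCR and capillary electrophoresis, with DMSO defining baseline for gain- or loss-of-signal fits.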

[15] = molecular target: Cellular tumor antigen p53 (Homo sapiens) (UniProt P04637); test: ATG_p53_CIS: Attagene CIS-FACTORIAL HepG2 Assay for human p53 Transcription Factor (AID 2282994); conditions: HepG2 p53 cis-element reporter, Attagene mRNA; actives raise or lower the signal
In short: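 HepG2 cells transiently transfected with cis-regulated multiple reporter transcription units, dosed 24 h. Reporter mRNA measured by RT-PCR, 6-FAM primer extension, HpaI digestion and capillary electrophoresis; bidirectional fit relative to DMSO.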

[16] = BSK_3C_TissueFactor: BioMAP Diversity Plus: 3C Assay for Tissue Factor Biomarker Activity (AID 2282997); conditions: BioMAP 3C HUVEC, tissue factor biomarker readout; actives raise or lower the signal
In short: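 Endothelial monolayers (human umbilical vein, primary) are dosed, incubated 24 h, and assayed for Tissue Factor by ELISA; DMSO serves as negative control for bidirectional fitting.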

[17] = BSK_3C_uPAR: BioMAP Diversity Plus: 3C Assay for Urokinase-type plasminogen activator receptor (uPAR) Biomarker Activity (AID 2282998); conditions: BioMAP 3C HUVEC, uPAR biomarker ELISA; actives raise or lower the signal
In short: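 In this endothelial cell-based assay, human umbilical vein primary cells were treated with chemicals and harvested at 24 h. uPAR was quantified using ELISA, with gains or losses fitted relative to DMSO controls.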

[18] = BSK_3C_VCAM1: BioMAP Diversity Plus: 3C Assay for Vascular cell adhesion molecule 1 (VCAM1) Biomarker Activity (AID 2282999); conditions: BioMAP 3C HUVEC, VCAM1 ELISA, cytokine-stimulated; actives raise or lower the signal
In short: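 Human umbilical vein endothelial cells (3C system), biomarker read by ELISA 24 h after dosing; bidirectional fit against DMSO baseline. Cytotoxicity tracked by SRB total-protein staining in parallel cultures at biomarker time.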

Chain of Oxysterols receptor LXR-beta (Homo sapiens) (P55055 whole entry, looked up, the tested form may be a part): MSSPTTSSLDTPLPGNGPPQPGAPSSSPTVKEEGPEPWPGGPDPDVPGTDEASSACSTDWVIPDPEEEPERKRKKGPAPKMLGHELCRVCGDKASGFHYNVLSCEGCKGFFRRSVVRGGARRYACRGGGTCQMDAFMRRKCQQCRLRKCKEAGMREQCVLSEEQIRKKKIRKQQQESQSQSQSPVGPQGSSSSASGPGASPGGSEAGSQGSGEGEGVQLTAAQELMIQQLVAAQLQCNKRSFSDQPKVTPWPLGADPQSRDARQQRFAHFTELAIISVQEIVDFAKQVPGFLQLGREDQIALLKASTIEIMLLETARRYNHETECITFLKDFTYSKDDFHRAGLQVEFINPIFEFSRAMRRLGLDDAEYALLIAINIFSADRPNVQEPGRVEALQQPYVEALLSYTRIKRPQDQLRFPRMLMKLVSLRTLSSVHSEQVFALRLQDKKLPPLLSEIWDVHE
Chain of Transcriptional activator Myb (Homo sapiens) (P10242 whole entry, looked up): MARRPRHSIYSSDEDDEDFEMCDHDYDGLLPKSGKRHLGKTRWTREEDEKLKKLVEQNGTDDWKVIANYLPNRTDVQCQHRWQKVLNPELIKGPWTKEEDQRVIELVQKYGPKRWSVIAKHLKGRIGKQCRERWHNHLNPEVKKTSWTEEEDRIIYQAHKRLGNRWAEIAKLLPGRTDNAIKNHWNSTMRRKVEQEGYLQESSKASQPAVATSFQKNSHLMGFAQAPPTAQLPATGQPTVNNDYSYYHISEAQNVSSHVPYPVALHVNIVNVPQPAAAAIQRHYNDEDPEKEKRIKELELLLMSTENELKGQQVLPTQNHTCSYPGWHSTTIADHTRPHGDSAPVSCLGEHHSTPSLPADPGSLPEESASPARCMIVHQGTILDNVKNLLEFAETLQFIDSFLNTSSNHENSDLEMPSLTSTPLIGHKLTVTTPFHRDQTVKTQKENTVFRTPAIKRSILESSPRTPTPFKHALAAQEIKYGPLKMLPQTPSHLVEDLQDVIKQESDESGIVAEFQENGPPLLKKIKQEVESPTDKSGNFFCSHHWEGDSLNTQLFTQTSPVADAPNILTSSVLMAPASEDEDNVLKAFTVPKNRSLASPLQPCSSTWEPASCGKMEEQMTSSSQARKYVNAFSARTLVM
Chain of Nuclear respiratory factor 1 (Homo sapiens) (Q16656 whole entry, looked up): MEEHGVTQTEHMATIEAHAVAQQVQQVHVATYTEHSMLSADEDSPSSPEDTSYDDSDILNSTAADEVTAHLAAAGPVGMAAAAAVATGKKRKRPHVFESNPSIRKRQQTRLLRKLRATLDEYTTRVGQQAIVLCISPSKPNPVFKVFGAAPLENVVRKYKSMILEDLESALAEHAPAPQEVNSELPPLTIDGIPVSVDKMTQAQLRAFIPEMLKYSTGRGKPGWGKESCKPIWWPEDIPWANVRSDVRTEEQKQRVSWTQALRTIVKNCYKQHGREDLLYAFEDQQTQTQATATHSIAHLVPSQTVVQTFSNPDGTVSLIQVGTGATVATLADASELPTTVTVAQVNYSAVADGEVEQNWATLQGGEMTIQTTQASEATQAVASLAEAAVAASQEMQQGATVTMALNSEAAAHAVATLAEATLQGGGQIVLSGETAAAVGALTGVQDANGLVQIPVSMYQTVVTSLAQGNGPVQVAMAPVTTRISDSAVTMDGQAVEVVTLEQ
Chain of Oxysterols receptor LXR-alpha (Homo sapiens) (Q13133 whole entry, looked up, the tested form may be a part): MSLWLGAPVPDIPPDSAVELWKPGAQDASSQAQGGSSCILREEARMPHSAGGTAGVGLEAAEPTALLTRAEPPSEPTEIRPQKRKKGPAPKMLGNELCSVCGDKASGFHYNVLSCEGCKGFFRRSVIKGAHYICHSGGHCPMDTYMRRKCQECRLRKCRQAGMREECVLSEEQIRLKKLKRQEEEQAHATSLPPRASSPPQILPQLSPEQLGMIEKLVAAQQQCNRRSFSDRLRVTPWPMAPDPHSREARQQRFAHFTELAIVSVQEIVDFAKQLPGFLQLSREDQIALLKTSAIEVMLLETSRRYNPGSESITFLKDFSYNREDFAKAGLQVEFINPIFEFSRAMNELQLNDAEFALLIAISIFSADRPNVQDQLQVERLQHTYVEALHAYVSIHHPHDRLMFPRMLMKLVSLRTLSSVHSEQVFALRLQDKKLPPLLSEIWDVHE
Chain of Myc proto-oncogene protein (Homo sapiens) (P01106 whole entry, looked up): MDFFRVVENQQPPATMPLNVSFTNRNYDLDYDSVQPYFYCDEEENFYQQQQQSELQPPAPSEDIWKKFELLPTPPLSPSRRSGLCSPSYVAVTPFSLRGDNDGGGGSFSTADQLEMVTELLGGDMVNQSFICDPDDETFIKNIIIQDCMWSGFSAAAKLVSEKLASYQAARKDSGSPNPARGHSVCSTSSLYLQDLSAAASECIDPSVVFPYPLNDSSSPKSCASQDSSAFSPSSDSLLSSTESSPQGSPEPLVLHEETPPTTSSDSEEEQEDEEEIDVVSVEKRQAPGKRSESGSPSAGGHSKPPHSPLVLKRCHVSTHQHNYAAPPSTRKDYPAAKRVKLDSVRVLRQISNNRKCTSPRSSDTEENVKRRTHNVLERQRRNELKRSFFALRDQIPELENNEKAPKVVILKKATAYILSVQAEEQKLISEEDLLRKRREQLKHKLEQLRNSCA
Chain of Cellular tumor antigen p53 (Homo sapiens) (P04637 whole entry, looked up): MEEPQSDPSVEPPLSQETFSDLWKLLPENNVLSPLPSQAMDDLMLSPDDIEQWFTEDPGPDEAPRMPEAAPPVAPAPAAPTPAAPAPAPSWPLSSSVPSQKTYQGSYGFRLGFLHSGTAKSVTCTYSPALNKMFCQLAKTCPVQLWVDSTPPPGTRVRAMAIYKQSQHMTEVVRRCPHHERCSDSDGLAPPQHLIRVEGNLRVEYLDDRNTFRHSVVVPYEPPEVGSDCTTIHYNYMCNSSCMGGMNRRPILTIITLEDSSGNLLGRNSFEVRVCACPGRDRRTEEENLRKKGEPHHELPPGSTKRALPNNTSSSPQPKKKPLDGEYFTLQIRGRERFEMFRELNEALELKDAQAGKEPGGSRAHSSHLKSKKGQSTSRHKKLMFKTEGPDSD
Chain of Bile acid receptor (Homo sapiens) (Q96RI1 whole entry, looked up, the tested form may be a part): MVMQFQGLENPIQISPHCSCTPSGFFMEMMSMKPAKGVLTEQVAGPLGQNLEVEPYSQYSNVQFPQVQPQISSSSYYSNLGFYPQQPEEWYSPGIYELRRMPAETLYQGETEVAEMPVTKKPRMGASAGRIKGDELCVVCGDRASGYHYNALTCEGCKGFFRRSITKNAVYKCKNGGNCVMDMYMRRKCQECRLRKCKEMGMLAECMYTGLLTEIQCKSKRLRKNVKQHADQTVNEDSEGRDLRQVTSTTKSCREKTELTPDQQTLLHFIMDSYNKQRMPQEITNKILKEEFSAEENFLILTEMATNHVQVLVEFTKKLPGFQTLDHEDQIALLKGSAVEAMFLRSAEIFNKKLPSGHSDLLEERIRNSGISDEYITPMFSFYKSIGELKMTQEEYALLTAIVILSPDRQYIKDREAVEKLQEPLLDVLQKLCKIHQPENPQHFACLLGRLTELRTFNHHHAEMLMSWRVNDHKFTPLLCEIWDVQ
Chain of Glucocorticoid receptor (Homo sapiens) (P04150 whole entry, looked up, the tested form may be a part): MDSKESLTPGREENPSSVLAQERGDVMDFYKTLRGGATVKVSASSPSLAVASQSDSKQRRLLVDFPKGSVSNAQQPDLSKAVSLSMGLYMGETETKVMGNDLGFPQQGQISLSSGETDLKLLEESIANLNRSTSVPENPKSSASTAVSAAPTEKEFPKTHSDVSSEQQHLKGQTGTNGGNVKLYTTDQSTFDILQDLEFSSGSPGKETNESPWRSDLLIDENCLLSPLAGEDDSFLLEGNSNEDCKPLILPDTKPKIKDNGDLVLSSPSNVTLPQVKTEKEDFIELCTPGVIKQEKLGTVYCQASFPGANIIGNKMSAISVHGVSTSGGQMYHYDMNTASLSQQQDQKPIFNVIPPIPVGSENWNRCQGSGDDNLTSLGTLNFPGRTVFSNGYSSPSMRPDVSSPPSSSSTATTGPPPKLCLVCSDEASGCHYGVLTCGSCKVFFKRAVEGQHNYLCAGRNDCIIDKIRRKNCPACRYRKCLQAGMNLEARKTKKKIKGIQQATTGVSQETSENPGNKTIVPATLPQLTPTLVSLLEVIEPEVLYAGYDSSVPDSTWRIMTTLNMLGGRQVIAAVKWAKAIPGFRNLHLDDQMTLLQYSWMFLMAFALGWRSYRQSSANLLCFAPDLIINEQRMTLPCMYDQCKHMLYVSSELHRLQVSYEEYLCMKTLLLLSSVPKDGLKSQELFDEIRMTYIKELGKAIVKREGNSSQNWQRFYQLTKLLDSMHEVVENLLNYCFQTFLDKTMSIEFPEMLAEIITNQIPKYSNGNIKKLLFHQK
Chain of Nuclear receptor subfamily 4 group A member 2 (Homo sapiens) (P43354 whole entry, looked up): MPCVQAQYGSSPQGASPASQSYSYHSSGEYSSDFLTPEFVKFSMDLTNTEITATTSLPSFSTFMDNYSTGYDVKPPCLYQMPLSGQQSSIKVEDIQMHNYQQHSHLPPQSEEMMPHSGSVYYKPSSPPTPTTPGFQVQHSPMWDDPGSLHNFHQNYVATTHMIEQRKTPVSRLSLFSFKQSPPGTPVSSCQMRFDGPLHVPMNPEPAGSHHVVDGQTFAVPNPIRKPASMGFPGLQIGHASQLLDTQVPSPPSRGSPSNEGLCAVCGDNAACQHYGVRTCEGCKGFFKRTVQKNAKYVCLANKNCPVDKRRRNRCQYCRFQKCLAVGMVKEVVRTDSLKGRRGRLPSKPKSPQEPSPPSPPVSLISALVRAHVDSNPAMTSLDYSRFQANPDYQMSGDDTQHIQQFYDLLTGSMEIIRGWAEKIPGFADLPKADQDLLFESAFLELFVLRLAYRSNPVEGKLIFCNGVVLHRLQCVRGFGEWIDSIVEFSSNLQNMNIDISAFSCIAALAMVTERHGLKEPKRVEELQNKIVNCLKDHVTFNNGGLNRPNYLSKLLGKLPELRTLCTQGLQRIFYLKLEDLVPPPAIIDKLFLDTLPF

## C[C@]12CCC(=O)C=C1CC[C@@H]1[C@@H]2CC[C@@]2(C)[C@H]1CC[C@]2(C)O
[1]
  outcome: inactive
[2]
  outcome: inactive
[3]
  outcome: inactive
[4]
  outcome: inactive
[5]
  outcome: inactive
[6]
  outcome: inactive
[7]
  outcome: inactive
[8]
  outcome: inactive
[9]
  outcome: inactive
[10]
  AC50: 21.6 µM (active)
  outcome: inactive
[11]
  outcome: inactive
[12]
  outcome: inactive
[13]
  AC50: 60.3 µM (active) and 53.6 µM (active) and 91.5 µM (active)
[14]
  outcome: inactive
[15]
  AC50: 58.8 µM (active)
  outcome: inactive
[16]
  outcome: inactive
[17]
  outcome: inactive
[18]
  outcome: inactive
